We go through five compounds from PubChem BioAssay.

The structures appear in SMILES notation. Activity calls are given as the source filed them. Unless noted, the rule behind the calls is not given here.

Test [1] is described as follows: compounds binding Alexa647 anti-His antibody – biochemical, small-molecule microarray, 635 nm fluorescence, artefact control for SMM control protein annotation, primary screen (AID 1128).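 Note: score merges feature fluorescence with signal-to-noise for each printed compound spot.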 The note with it: higher = more signal.
Test [2] concerns Human papillomavirus type 1a E7 protein (residues 1-88). As to the kind of experiment: HPV1a E7 small-molecule binders, primary screen, biochemical, small-molecule microarray, residues 1-88, 635 nm (AID 1129). The settings on record: small-molecule microarray binding, fluorescence 635 nm; higher = more signal.
Test [3] has as its target Focal adhesion kinase 1 (Homo sapiens) (UniProt Q05397). As to the kind of experiment: PTK2 protein binding on printed compound slides – biochemical, small-molecule microarray, 635/667 nm fluorescence, BSA, DTT, primary screen (AID 1130).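 Note: composite of spot emission at 667 nm and signal to noise over triplicate slides.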 The note with it: 635 nm fluorescence, higher = more signal.
Test [4] deals with Fibrinogen (Alexa647-labelled). As to the kind of experiment: Alexa647-fibrinogen binding to printed small molecules – biochemical, small-molecule microarray, 635/667 nm fluorescence, artefact control for SMM control-protein annotation, profiling panel (AID 1131).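 Note: z-score merges 667 nm fluorescence with per-spot signal-to-noise over triplicate slides.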 The note with it: fibrinogen-A647 binding fluorescence, higher = more signal.
Test [5] has as its target Follistatin (Homo sapiens) (UniProt P19883). Description: FST protein binding to printed compounds – biochemical, small-molecule microarray, 635/667 nm fluorescence, primary screen (AID 1132). The note with it: 635 nm fluorescence, higher = more signal.
In test [6] the target is Fibroblast growth factor 2 (Homo sapiens) (UniProt P09038). Description: basic fibroblast growth factor binding to printed compounds – biochemical, small-molecule microarray, 635/667 nm fluorescence, primary screen (AID 1133). The note with it: FGF2, fluorescence 635/667, higher = more signal.
Sequence of Fibroblast growth factor 2 (Homo sapiens) (P09038 whole entry, looked up): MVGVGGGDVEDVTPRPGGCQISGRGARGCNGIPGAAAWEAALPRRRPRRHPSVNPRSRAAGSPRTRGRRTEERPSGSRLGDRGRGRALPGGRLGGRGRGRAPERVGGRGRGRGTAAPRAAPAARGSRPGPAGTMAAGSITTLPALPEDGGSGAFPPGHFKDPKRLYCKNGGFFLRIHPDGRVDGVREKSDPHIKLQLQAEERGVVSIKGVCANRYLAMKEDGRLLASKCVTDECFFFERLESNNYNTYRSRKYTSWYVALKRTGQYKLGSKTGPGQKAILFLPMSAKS
Test [7] is described as follows: JC-1 mitochondrial potential readout, lung cancer cells – cell-based, A549, JC-1 fluorescence, basal, 24 h, 100 nL, profiling panel (AID 1138).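 Note: A549 lung adenocarcinoma cells under basal conditions with no added stimulus; test concentration not given here.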 The note with it: higher = more signal.
A further test relates to Lefty1. Description: Lefty1 protein binding to printed compounds – biochemical, small-molecule microarray, 635/667 nm fluorescence, primary screen (AID 1139). The settings on record: fluorescence 635/667, higher = more signal.
The test system of test [8] is wheat germ agglutinin (Triticum aestivum), Alexa647-labelled. Description: Alexa647-WGA lectin binding to printed small molecules – biochemical, small-molecule microarray, 635/667 nm fluorescence, artefact control for SMM control-protein annotation, profiling panel (AID 1140).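 Note: score merges 667 nm feature emission with signal to noise over triplicate slides.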 The settings on record: WGA-A647 binding, 635 nm fluorescence, higher = more signal.
Test [9] concerns the target Luciferin 4-monooxygenase (Photinus pyralis) (UniProt P08659). As to the kind of experiment: inhibition of purified Photinus pyralis luciferase – biochemical, luminescence, purified enzyme, 2006 set, primary screen (AID 1141).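 Note: cell-free assay with purified firefly luciferase at 100 ng per well in PBS; test concentration not given here.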 The settings on record: purified firefly luciferase, SteadyGlo luminescence, 30 min; higher = more signal, called active from +8 up or from −8 down.

The subject of test [10] is Wnt5a (protein binding on small-molecule microarray). As to the kind of experiment: small molecules binding Wnt5a protein – biophysical, small-molecule microarray, 635/667 nm fluorescence, primary screen (AID 1142).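 Note: fluorescence read at 667 nm with signal to noise per printed feature.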 The settings on record: 635 nm fluorescence, higher = more signal.
A short description of test [11]: ATP-based viability of Huh7 replicon cells – cell-based, CellTiter-Glo luminescence, basal, 48 h, cytotoxicity control for HCV replication inhibitor project, primary screen (AID 1143).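 Note: Huh7 hepatoma cells carrying a hepatitis C replication reporter with no stimulus; test concentration not given here.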 The note with it: higher = more signal, called active from +8 up or from −8 down. On the technique in general: In antiviral work, replicon cells carry a viral genome segment that copies itself.

The nature of test [12]: Pseudomonas biofilm growth suppression – PAO1 strain, BacTiter-Glo luminescence, LB-PBS, primary screen (AID 1144). The settings on record: P. aeruginosa PAO1 biofilm, 12 h, higher = more signal.
Test [13] can be described thus: basal CRE-LacZ reporter activity in PC12 – cell-based, unstimulated, primary screen (AID 1145). The settings on record: no forskolin, luminescence, 4.5 h, higher = more signal, called active from +8 up or from −8 down.
A short description of test [14]: forskolin-driven CRE-LacZ activity in PC12 – cell-based, CRE-LacZ reporter, forskolin-stimulated, primary screen (AID 1146).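 Note: PC12 cells with 6xCRE LacZ reporter stimulated by forskolin 10 µM; beta-galactosidase reporter signal reflecting CREB driven transcription.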 The settings on record: luminescence, 4.5 h, higher = more signal, called active from +8 up or from −8 down.
Test [15] has as its target Streptavidin (Streptomyces avidinii) (UniProt P22629). As to the kind of experiment: compounds binding control protein streptavidin – biophysical, small-molecule microarray, 635/667 nm fluorescence, artefact control for SMM compound annotation, primary screen (AID 1147).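 Note: signal reflects streptavidin binding to arrayed compounds as a control protein.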 The note with it: higher = more signal.
A short description of test [16]: probe aInhba binding on compound microarray – biochemical, small-molecule microarray, 635/667 nm fluorescence, primary screen (AID 1148).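 Note: score merges 667nm spot fluorescence with signal-to-noise for antibody binding to printed compounds.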 The note with it: higher = more signal.
Test [17] has as its target Torsin-1A (Homo sapiens) (UniProt O14656). As to the kind of experiment: TOR1A wild-type binding on microarray – cell lysate, small-molecule microarray, lysate, 635/667 nm, primary screen (AID 1149). The note with it: COS7 hTOR1A-WT lysate, 635 nm fluorescence, higher = more signal.
The target is the same in test [18]. As to the kind of experiment: torsin A mutant lysate binding on microarrays – cell lysate, small-molecule microarray, COS7 lysate, 635/667 nm fluorescence, primary screen (AID 1150).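 Note: score pools 667 nm emission and signal to noise measuring lysate protein binding.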 The note with it: COS7 hTOR1A mutant lysate, 635 nm fluorescence, higher = more signal.
Test [19] deals with Sonic hedgehog protein (Shh). Description: Sonic hedgehog microarray binding compounds – biochemical, small-molecule microarray, 635/667 nm fluorescence, primary screen (AID 1151).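 Note: Shh protein binding to compounds spotted on small-molecule microarray slides; score combines spot fluorescence intensity with signal-to-noise across triplicate slides.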 The settings on record: 635 nm fluorescence, higher = more signal.

Sequence of Torsin-1A (Homo sapiens) (O14656 whole entry, looked up): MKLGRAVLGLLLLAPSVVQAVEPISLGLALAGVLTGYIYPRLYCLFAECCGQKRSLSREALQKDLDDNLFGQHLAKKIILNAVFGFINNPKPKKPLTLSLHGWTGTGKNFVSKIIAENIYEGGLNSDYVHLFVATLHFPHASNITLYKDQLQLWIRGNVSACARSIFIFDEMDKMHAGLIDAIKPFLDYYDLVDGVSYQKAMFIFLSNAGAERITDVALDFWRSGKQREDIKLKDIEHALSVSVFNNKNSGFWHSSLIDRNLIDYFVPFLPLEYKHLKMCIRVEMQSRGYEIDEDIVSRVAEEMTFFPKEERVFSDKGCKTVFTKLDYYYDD
Sequence of Streptavidin (Streptomyces avidinii) (P22629 whole entry, looked up): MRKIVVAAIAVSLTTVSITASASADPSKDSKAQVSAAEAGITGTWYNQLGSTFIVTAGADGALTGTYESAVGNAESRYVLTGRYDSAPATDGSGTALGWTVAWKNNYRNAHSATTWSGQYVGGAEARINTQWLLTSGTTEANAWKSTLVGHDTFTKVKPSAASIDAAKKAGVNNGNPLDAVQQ
Sequence of Luciferin 4-monooxygenase (Photinus pyralis) (P08659 whole entry, looked up): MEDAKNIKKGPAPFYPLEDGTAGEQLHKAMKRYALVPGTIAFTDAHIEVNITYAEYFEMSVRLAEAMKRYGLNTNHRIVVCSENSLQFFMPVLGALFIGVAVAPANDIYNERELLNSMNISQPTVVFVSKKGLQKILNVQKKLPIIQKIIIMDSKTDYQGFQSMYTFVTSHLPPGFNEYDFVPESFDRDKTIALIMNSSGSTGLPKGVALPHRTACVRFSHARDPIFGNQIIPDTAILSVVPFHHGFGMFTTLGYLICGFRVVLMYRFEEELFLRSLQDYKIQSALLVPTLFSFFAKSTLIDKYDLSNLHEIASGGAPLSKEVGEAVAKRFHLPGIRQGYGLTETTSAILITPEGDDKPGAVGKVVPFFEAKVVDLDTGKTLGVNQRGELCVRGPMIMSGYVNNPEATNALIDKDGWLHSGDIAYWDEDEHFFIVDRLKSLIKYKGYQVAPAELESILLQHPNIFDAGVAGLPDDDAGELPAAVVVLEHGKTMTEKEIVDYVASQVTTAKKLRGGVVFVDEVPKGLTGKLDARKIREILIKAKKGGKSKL
Sequence of Follistatin (Homo sapiens) (P19883 whole entry, looked up): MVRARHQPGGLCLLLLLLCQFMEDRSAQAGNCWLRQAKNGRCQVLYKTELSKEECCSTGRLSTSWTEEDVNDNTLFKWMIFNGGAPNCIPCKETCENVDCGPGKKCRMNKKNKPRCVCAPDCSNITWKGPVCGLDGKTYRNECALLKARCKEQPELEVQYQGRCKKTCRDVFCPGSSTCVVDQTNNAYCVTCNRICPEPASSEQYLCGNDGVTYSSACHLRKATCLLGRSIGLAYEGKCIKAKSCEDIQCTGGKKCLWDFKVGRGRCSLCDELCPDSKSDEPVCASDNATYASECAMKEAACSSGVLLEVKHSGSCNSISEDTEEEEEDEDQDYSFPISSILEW
Sequence of Focal adhesion kinase 1 (Homo sapiens) (Q05397 whole entry, looked up): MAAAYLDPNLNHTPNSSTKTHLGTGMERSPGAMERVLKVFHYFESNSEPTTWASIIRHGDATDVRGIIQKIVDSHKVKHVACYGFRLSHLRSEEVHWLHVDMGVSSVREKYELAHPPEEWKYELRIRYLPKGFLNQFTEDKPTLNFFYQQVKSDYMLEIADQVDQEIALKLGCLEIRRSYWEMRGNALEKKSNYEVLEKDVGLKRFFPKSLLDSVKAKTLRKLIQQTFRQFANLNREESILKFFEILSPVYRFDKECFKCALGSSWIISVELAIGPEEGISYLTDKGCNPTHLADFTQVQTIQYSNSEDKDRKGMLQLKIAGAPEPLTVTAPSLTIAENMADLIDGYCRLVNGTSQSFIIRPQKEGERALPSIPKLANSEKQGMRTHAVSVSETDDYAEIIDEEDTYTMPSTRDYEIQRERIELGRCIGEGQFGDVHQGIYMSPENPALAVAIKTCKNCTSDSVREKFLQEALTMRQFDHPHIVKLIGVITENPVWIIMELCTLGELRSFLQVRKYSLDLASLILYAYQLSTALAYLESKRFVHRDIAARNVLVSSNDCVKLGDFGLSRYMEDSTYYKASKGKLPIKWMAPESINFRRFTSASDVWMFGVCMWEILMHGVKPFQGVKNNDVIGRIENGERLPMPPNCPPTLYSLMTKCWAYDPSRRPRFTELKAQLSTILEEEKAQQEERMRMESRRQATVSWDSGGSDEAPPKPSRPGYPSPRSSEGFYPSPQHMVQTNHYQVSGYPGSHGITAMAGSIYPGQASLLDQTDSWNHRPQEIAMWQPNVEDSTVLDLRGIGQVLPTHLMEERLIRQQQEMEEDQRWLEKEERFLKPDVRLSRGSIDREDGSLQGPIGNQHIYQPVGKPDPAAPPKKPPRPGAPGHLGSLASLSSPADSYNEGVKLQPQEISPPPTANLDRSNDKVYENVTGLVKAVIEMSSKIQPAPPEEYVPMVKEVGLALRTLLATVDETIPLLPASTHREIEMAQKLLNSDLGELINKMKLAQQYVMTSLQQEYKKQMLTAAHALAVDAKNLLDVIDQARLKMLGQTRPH

With `O=C(NCCO)C1=C[C@H](Oc2ccccc2I)[C@@H](O)[C@H](N(Cc2ccco2)C(=O)Cc2ccccc2)C1`, the composite z-score in test [1] was -0.169; in [2], 0.234; in [3], -0.27; in [4] it was -0.175; in test [5], 0.863; in test [6], 0.58. In addition, the composite z-score in the test on Lefty1 was 0.624; in test [8], -0.109; in test [10], 0.234; in test [15], 0.317; in [16], -0.202; with Torsin-1A (Homo sapiens) [17] it was 0.303. Besides, the composite z-score came out at 0.0805 in the test with Torsin-1A (Homo sapiens) [18] and 0.412 in test [19]. For the same compound, the z-score is -1.18 in test [7]; 0.341 (inactive) in [9]; 0.0266 (inactive) in [11]; -0.0382 (inactive) in [12]; -0.78 (inactive) in test [13]; 0.603 (inactive) in test [14].

Turning to `COC(=O)[C@@]1(Cc2ccc(F)cc2)[C@H]2c3cc(C(=O)N4CCCC4)n(CCCNc4ncc(C(F)(F)F)cc4Cl)c3C[C@H]2CN1C(=O)c1ccccc1`, the composite z-score is 2.47 in [1]; 1.08 in test [2]; 0.604 in test [3]; 0.817 in test [4]; -0.0084 in [5]; -0.903 in test [6]. Besides, the composite z-score with Lefty1 is -0.695; in test [8] it was 1.03; in [10] it was -0.026; in test [15], 0.919; in [16], 0.656; in the test with Torsin-1A (Homo sapiens) [17], -0.107. Further, the results for the composite z-score (in the test with Torsin-1A (Homo sapiens) [18]; in [19]) were -0.0136 and -0.516, respectively. Besides, the z-score in test [7] was 0.742; in test [9], 1.37 (inactive); in test [11] it was -1.89 (inactive); in test [12], -0.0456 (inactive); in test [13], 1.74 (inactive); in [14] it was -0.152 (inactive).

Consider `CN1C(=O)C2C=CC(C(O)c3ccccc3)N(N(c3ccccc3)c3ccccc3)C2C1=O` (stereo not given), for which the composite z-score is 1.95 in test [1]; -0.54 in [2]; 0.112 in test [3]; 0.384 in test [4]; 1.34 in test [5]; -0.0637 in test [6]. The composite z-score in the test with Lefty1 is 0.03; in test [8], 0.489; in [10], -0.117; in test [15], 0.39; in test [16], 0.0051; in the test with Torsin-1A (Homo sapiens) [17], -0.351. Moreover, the composite z-score was -0.398 with Torsin-1A (Homo sapiens) [18] and 0.522 in [19]. Besides, the z-score in test [7] was -0.516; in [9] it was 1.07 (inactive); in test [11], 0.653 (inactive); in test [12], 0.808 (inactive); in test [13] it was -0.712 (inactive); in test [14], 0.635 (inactive).

As for `COc1ccc(C#Cc2ccc3c(c2)[C@]2(C(=O)N3)[C@H](c3ccccc3OCCO)N3[C@H](c4ccccc4)[C@H](c4ccccc4)OC(=O)[C@H]3[C@@H]2C(=O)Nc2nc3ccccc3s2)cc1`, the composite z-score in test [1] turned out to be 1.5; in test [2], 1.16; in test [3], 0.717; in test [4], 0.767; in test [5], 1.25; in test [6], 1.19. Besides, the composite z-score in the test on Lefty1 is 1.33; in test [8] it was 0.828; in test [10] it was 0.469; in [15], 1.09; in test [16], 1.06; with Torsin-1A (Homo sapiens) [17], 0.0821. Moreover, the composite z-score with Torsin-1A (Homo sapiens) [18] came to 0.479; in test [19] it was 1.52. Also, the z-score in test [7] is -2.28; in test [9], -1.36 (inactive); in test [11], -1.62 (inactive); in test [12] it was -0.726 (inactive); in test [13], -1.28 (inactive); in [14], -1.38 (inactive).

In the case of `CCOC(=O)C[C@H]1[C@H](OC(=O)c2cc3ccccc3oc2=O)[C@@H](NC(=O)c2ccccc2)c2cc(OCCCO)ccc2N1C(=O)c1ccc2ccccc2n1`, the composite z-score in test [1] was 0.255; in test [2], 0.625; in [3], -0.148; in [4], 0.586; in test [5], 1.19; in test [6], 0.563. The composite z-score in the test on Lefty1 is 0.87; in test [8] it was 0.345; in test [10], 0.343; in test [15], 0.865; in test [16] it was -0.0405; with Torsin-1A (Homo sapiens) [17] it was 0.0356. In addition, the composite z-score in the test with Torsin-1A (Homo sapiens) [18] was found to be 0.611; in [19] it was 0.954. Further, the z-score was -0.339 in test [7]; 0.409 (inactive) in test [9]; -0.468 (inactive) in test [11]; 0.594 (inactive) in [12]; 9.1 (active) in [13]; -0.539 (inactive) in test [14].
